Results taken from ChEMBL document CHEMBL4513216, “Probing the Open Global Health Chemical Diversity Library for Multistage-Active Starting Points for Next-Generation Antimalarials” (ACS Infect Dis, 2020).
In all, about 69,000 compounds went through this assay and about 8,600 (12%) showed an effect of 50% or more. Many of the other results were omitted from the sample, so strong results are more common in it than they were.

tested on: Plasmodium berghei; experiment: Screen against P. berghei liver stage (PbLuc), transformed with Luciferase, at 10uM; assay type: functional, HepG2; conditions: tested at 10 uM

| SMILES | INHIBITION |
| --- | --- |
| COCc1cc(N2CCOC(c3ccc(Cl)c(Cl)c3)C2)ncn1 (configuration not stated) | 63.1% |
| Cn1c(C(=O)N2CCOCC2)nc2c1CCN(c1ncccn1)C2 | 14.2% |
| COc1cccc(N2CCC(CNc3cc(C)nc4ncnn34)C2)c1 (configuration not stated) | 65.5% |
| CN(C)c1ncc(CNC(=O)Nc2ccccc2F)n1C | 48.9% |
| Cc1ccc(S(=O)(=O)N2CCC(Oc3ccccn3)CC2)c(C)c1 | 78.2% |
| Cn1ncc2c1C(COCC1CC1)CN(Cc1ccco1)C2 (configuration not stated) | 20.6% |
| Cc1cc(CNc2ccnn2C)ccc1-n1cncn1 | 62.8% |
| CCCc1ncc(C(=O)N2CCOc3ncccc32)s1 | 63.8% |
| CN1CC(=O)N(c2ccsc2)CC12CCN(C(=O)c1cccn1C)C2 (configuration not stated) | 19.4% |
| COc1c(C2CCCN2Cc2noc(C)n2)c(C)nn1C (configuration not stated) | -40.2% |
| O=C(NCc1csc(Br)c1)N1CCOCC1 | -6.865% |
| CN(C)C(=O)c1n[nH]c2c1CN(CC1CCCCC1)C2 | 25.6% |
| Cc1ccc(OCCN2CCC(c3ccnn3CCO)CC2)cc1 | 19.6% |
| CCN1CC2(CC1=O)CN(C(=O)N(C)C)CCN(S(C)(=O)=O)C2 (configuration not stated) | 31.9% |
| CCCOCCOC(=O)c1ccc2c(c1)[nH]c(=O)n2C | 26.6% |
| Cc1cccc(N2CCN(C(=O)CNCCn3cccn3)CC2)c1 | -76.5% |
| CN(CCC(=O)N1CCCC(Cc2cccnc2)C1)Cc1cccnc1 (configuration not stated) | 38.2% |
| CC(C)c1nc(CN(C)C2CCN(CCS(C)(=O)=O)C2)no1 (configuration not stated) | 33.7% |
| CCOCCN1CCN(c2ccc(C#N)cn2)CC1CC (configuration not stated) | 2.91% |
| CCc1nccn1CCC(=O)N1CC(=O)N(c2ccccc2C)CC1C (configuration not stated) | 49.9% |
| CNC(=O)c1cnc(/C=C/c2cc(OC)c(OC)c(OC)c2)s1 | 53.5% |
| CN1CCCc2cc(CNC(=O)c3cc[n+]([O-])cc3)ccc21 | 53.9% |

| SMILES | INHIBITION |
| --- | --- |
| CC(C)COc1ccccc1C(N)CC(C)C (configuration not stated) | 30.9% |
| Cc1ccc([C@@]2(O)CC[C@@H]3CN(S(=O)(=O)C(C)C)C[C@@H]32)cc1 | 3.91% |
| CSCC(C)(O)CNC(=O)c1cc(Cl)ccc1Cl (configuration not stated) | -21.3% |
| COc1ccc(OCCc2cc(C3CNCCO3)nn2C)cc1 (configuration not stated) | -5.8% |
| Cc1ccc(C(=O)N2CCCC(n3cccn3)C2)cc1S(C)(=O)=O (configuration not stated) | 23.95% |
| O=C(CCc1nc2cc(Br)cnc2[nH]1)NCCN1CCOCC1 | -7.28% |
| CC(C)c1cc(=O)[nH]c(-c2ccccc2CN2CCCCCC2)n1 | 23.1% |
| COc1ccc(-c2nnc(SC(C)C(=O)NCC(C)C)[nH]2)c(OC)c1 (configuration not stated) | 64% |
| Cc1ccc(CC(=O)N2CCCCC2Cn2cccn2)cn1 (configuration not stated) | 30.3% |
| O=C(NCc1ccccc1Cn1cncn1)C1CC1 | 49.8% |
| Cc1nc2ccccc2n1Cc1cc(C(=O)NC2CCOC2)no1 (configuration not stated) | 11.1% |
| COc1cccc(CN(C)S(=O)(=O)N2CCOCC2)c1 | 34.7% |
| O=C(c1nn[nH]c1Nc1ccc(Cl)cc1)N1CCCCCC1 | 72% |
| CC(NC1CCN(CC(=O)N(C)C)CC1)c1cnn(C(C)C)c1 (configuration not stated) | 19.8% |
| CCc1nc2n(n1)CC(NCc1nc3ccccc3o1)CC2 (configuration not stated) | 11.9% |
| COc1ccccc1CNC(=O)CS(=O)(=O)Cc1ccccc1 | 29.8% |
| COc1ccc(CS(=O)(=O)CC(=O)NCc2ccccc2F)cc1F | 40.3% |
| CCc1cc(N2CC(N3CCCCC3C)C2)n2nccc2n1 (configuration not stated) | 12.8% |
| O=C(c1ccc(-n2cccn2)nc1)N1CCC(c2ccc(O)cc2)CC1 | 50.1% |
| COc1ccc(CCC(=O)N(C)Cc2c(C)nn(C)c2C)cc1 | 40.9% |
| O=C(Nc1ncnc2c1CCC2)c1cccc(F)c1 | -44.2% |
| CCCN(CCC)C(=O)CN(C)C1CCc2ccccc21 (configuration not stated) | 15.55% |

| SMILES | INHIBITION |
| --- | --- |
| CNc1nc(C(=O)N2CCN(c3ccc(Cl)c(Cl)c3)CC2)cs1 | 86.6% |
| Cc1occc1C(=O)N1CCC[C@]2(C[C@@H](OCc3ccncc3)CO2)C1 | -9.67% |
| O=C(O)Cc1cccc(-n2ccnc2-c2ccc(Cl)s2)c1 | 53.3% |
| Cc1cnc(CNc2ncc(C)c(-c3cnn(C)c3)n2)cn1 | 39.4% |
| CN(C)CCOCC1CN(C(=O)c2cccn2C)Cc2ccnn2C1 (configuration not stated) | -7.59% |
| CCN(CC)C(=O)Cn1cc(-c2nc(C(C)C)no2)nn1 | -18.1% |
| COc1ccc(CNC(Cc2ccsc2)c2ccc(C)cn2)c(OC)c1 (configuration not stated) | 68.4% |
| CC(C)n1ccc(C(=O)OCC2CC(=O)N(Cc3ccccc3)C2)n1 (configuration not stated) | 1.74% |
| CC(C)(C)n1ncc2c1CCCC2NCc1cccc2c1OCCO2 (configuration not stated) | 35.9% |
| c1cncc(-c2noc(CCNc3ncnc4c3CCNCC4)n2)c1 | 19.4% |
| O=S(=O)(Cc1ccccc1)c1nnc(N2CCCC2)s1 | 53.8% |
| Cc1nnc(N2CCCC3(CN(Cc4ccc(C)s4)CCO3)C2)o1 (configuration not stated) | 1.81% |
| CC(C)(C)c1ccc(OCC(=O)O)c(CN2C[C@H]3CC(O)C[C@H]3C2)c1 (some centres not stated) | 40.55% |
| CN1CCC(N(C)CCC(=O)N2CCN(Cc3cccc(F)c3)CC2)C1 (configuration not stated) | -0.991% |
| Cc1noc(C2CCCN(C(=O)c3cncc(Br)c3)C2)n1 (configuration not stated) | -27.8% |
| CCC(=O)NC1CCCN(c2cncc(OCc3ccccc3)n2)C1 (configuration not stated) | 1.56% |
| C1CCCN(C2CCCN(Cc3noc(C4CC4)n3)C2)CC1 (configuration not stated) | -79.7% |
| CC(C)c1nc(C2CCCN2CCN2CCCCC2)no1 (configuration not stated) | -0.55% |
| CC(NC(=O)N1CCNC(=O)CC1)c1c(F)cccc1Cl (configuration not stated) | -36.75% |
| COCC1c2nnn(C)c2CCN1C(=O)Cc1ccc2c(c1)OCO2 (configuration not stated) | -10.5% |
| COc1ccccc1CCNC(=O)CNCC1CN(C)CCO1 (configuration not stated) | 11% |
| CCOc1ccccc1-n1c(C2CC2)n[nH]c1=O | -8.25% |

| SMILES | INHIBITION |
| --- | --- |
| CC(NC(=O)CCCC(=O)c1cccs1)c1nnc2n1CCC2 (configuration not stated) | 7.12% |
| Fc1ccc(-c2nc(CN3CCn4c(nnc4C4CC4)C3)co2)cc1 | -21.7% |
| N#CC1(C(=O)N2C[C@H](Nc3ncccn3)[C@@H](C3CC3)C2)CCOCC1 | -28.4% |
| CC(=O)N1CCO[C@@H]2CN(S(=O)(=O)c3cccs3)CC[C@@H]2C1 | 21.6% |
| Cc1cc(C(=O)NCc2ccnc(OCC(F)(F)F)c2)on1 | -20.893% |
| Cc1ccc(C(=O)NS(=O)(=O)c2c(Cl)cccc2Cl)c(=O)[nH]1 | 19.4% |
| O=C1CN(C(=O)CC2c3ccccc3CCc3ccccc32)CCN1 | 42.1% |
| Cn1cccc1C(=O)N1CCN(Cc2ccncc2)c2ncccc2C1 | -33% |
| c1cnn(CCCO[C@@H]2CC[C@H]3[C@H]2OCCN3CC2CCOCC2)c1 | 26.3% |
| OCCn1nccc1C1CCN(CCOc2ccccc2F)CC1 | 27.8% |
| O=c1[nH]ncc(NCCOc2ccc3c(c2)CCC3)c1Cl | 77.1% |
| N#Cc1cnc(NCc2ccc(C(=O)NC3CC3)cc2)c(Cl)c1 | -32.9% |
| CCC(=O)NC(Cc1cc(N(C)C)nc(C2CC2)n1)c1ccccc1 (configuration not stated) | 33.8% |
| CCCc1nnsc1C(=O)N1CCCC1(C)C(=O)N1CCOCC1 (configuration not stated) | -53.1% |
| Cc1nsc(N2CCCN(C(=O)NCc3cc(C)on3)CC2)n1 | 45% |
| Cn1ccc2c(C(=O)N3CC[C@@]4(O)CCCC[C@H]4C3)cccc21 | 1.62% |
| COc1ccc2c(c1OC)Cc1c-2nc(N)c(C#N)c1C1CCOC1 (configuration not stated) | 40.5% |
| CS(=O)(=O)N1C[C@H]2CCC[C@@]2(COc2ccccn2)C1 | 33% |
| Cc1cccc(NC(=O)Cn2ncc(SCC(N)=O)c(Cl)c2=O)c1C | 50.5% |
| CCC(NC(=O)C1CC1)c1ccccc1OCC(=O)N1CCCC1 (configuration not stated) | 9.47% |
| Cc1cc(C(=O)N2CC[C@@]3(O)CCN(C(=O)N4CCCC4)C[C@H]3C2)no1 | 1.74% |
| CN(CC(C)(C)C)S(=O)(=O)c1ccc(C(F)(F)F)nc1 | 33.7% |

| SMILES | INHIBITION |
| --- | --- |
| O=C(NCC1OCCc2cn(CC3CCOCC3)nc21)c1ccncc1 (configuration not stated) | 32.2% |
| CN(C)C[C@@H]1CCC[C@@H]2CN(c3cccnc3)C[C@@H]21 | -11% |
| CC(C)c1[nH]c2ncccc2c1CN1CCN(S(=O)(=O)N(C)C)CC1 | -33.6% |
| COc1cccc(C2CCN2C(=O)c2cnccn2)c1 (configuration not stated) | -3.81% |
| CN1CCCN(C(=O)c2nc3c(n2C)CCN(c2ncccn2)C3)CC1 | 55.6% |
| CC(O)CN1CCN(C(=O)c2ccc(Br)o2)CC1 (configuration not stated) | 16.2% |
| CCOCC(=O)NCC(Cc1cccc(F)c1)N1CCCCC1=O (configuration not stated) | 54.1% |
| COCCn1ccc2c(cnc3nc(SC)nn32)c1=O | 38.4% |
| CN(C)[C@@H]1CCN(C(=O)Cc2cccs2)[C@H]1Cc1cnn(C)c1 | -16.7% |
| CC(C)OCc1cccc(CNc2cnn(C)c(=O)c2Cl)c1 | 85.2% |
| Cc1c(CN2CCCC(O)C2)[nH]c2ccc(F)cc12 (configuration not stated) | 16.5% |
| Fc1cnc(N2CCOC3(CCN(Cc4ccsc4)CC3)C2)nc1 | 71.6% |
| COc1c(CNCc2ccc(N(C)C)nc2)c(C)nn1C | 11.25% |
| O=C(Cn1cccn1)N1CCC(Oc2ccc(C(F)(F)F)cn2)CC1 | 40% |
| Cn1cccc1C(=O)N1CC[C@H]2[C@H]1CCN2CC1CC1 | 55.6% |
| O=C(CCc1nccs1)N1CCCC(n2ccnc2)C1 (configuration not stated) | -1.14% |
| c1ccc(C2CCCN(c3cncc(-n4cccn4)n3)CC2)cc1 (configuration not stated) | 90.2% |
| CS(=O)(=O)NCCC(=O)Nc1ccccc1N1CCc2ccccc21 | 40.5% |
| CN(CC(=O)NC1CCOCC1)C1CCCN(c2cccnn2)C1 (configuration not stated) | 26.5% |
